Test systems include SK-MEL-2 melanoma; EKVX NSCLC; SN12C renal; UO-31 renal; TK-10 renal; ACHN renal; CAKI-1 renal; A498 renal; CCRF-CEM leukemia; SR leukemia; RPMI-8226 leukemia; OVCAR-8 ovarian; OVCAR-5 ovarian; OVCAR-4 ovarian; SK-OV-3 ovarian; IGROV1 ovarian; OVCAR-3 ovarian; HS 578T breast; NCI/ADR-RES ovarian.
Test in all cases: NCI-60 one-dose screen, 48 h (100 = growth as untreated, 0 = no growth, -100 = all killed)
Settings in all cases: 10 µM unless noted

About 83,000 compounds went through this panel and 20% of them were active in at least one assay; those are over-represented in the sample as a whole.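 How to read the values: 0–100, growth inhibition (40 = 60% inhibited); 0, no net growth; -100 to 0, cell death (-40 = 40% of starting cells died; -100 = all dead).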 Values without a mark were called inactive. The source made the active and inactive calls. How the source made its calls: active means growth percent below 10; inactive means the rest.

With `CCCCn1c(=O)c2c(nc(NCCc3ccc(O)c(O)c3)n2CCC)n(CCCC)c1=O`, the growth with SK-MEL-2 melanoma is 72.7%; in the test on EKVX NSCLC it was 79.5%; in the test with SN12C renal, 86.6%; with UO-31 renal, 56.7%; in the test with TK-10 renal, 85.8%; with ACHN renal it was 81%. Besides, the growth in the test on CAKI-1 renal was 100%; in the test with A498 renal, 86.9%; in the test with CCRF-CEM leukemia, 36.6%; with SR leukemia, 35.9%; in the test with RPMI-8226 leukemia it was 74.8%; in the test with OVCAR-8 ovarian it was 75.5%. Further, the growth in the test on OVCAR-5 ovarian was 97.9%; in the test on OVCAR-4 ovarian, 45.5%; with SK-OV-3 ovarian, 96.3%; with IGROV1 ovarian it was 82.5%; in the test on OVCAR-3 ovarian it was 65.2%; in the test with HS 578T breast, 66.5%. Besides, the growth in the test with NCI/ADR-RES ovarian was 77.2%.
Regarding `COC(=O)[C@]12CC[C@@H](C)[C@H](C)[C@@H]1C1=CC[C@@H]3[C@@]4(C)C(C=O)=C[C@@](C)(COC(C)=O)[C@@H]4C(=O)C[C@@]3(C)[C@]1(C)CC2`, the growth was 43% with SK-MEL-2 melanoma; 36.1% in the test with EKVX NSCLC; 43.6% with SN12C renal; 34.1% in the test with UO-31 renal; 36.8% in the test with TK-10 renal; 23.5% with ACHN renal. The growth with CAKI-1 renal was 44.6%; with A498 renal, 60.5%; in the test with CCRF-CEM leukemia it was 43.9%; in the test on SR leukemia it was 48.3%; with RPMI-8226 leukemia it was 26%; in the test with OVCAR-8 ovarian, 41.5%. Moreover, the growth was 68.8% with OVCAR-5 ovarian; 38.1% with OVCAR-4 ovarian; 42.3% with SK-OV-3 ovarian; 46.3% in the test with IGROV1 ovarian; 39.1% in the test on OVCAR-3 ovarian; 65.1% in the test on HS 578T breast. Moreover, in the test on NCI/ADR-RES ovarian, the growth is 34%.
As for `Cc1cc(NCc2cc(Nc3ccnc4cc(Cl)ccc34)ccc2F)nc(Cl)n1`, the growth is 54.6% with SK-MEL-2 melanoma; 39.4% in the test on EKVX NSCLC; 37.2% in the test on SN12C renal; 30% with UO-31 renal; 38.1% in the test on TK-10 renal; 46.6% in the test with ACHN renal. Moreover, the growth with CAKI-1 renal is 56.5%; with A498 renal, 41.3%; in the test with CCRF-CEM leukemia, 42.8%; in the test on SR leukemia it was 12%; with RPMI-8226 leukemia, 29.6%; in the test on OVCAR-8 ovarian it was 35.9%. In addition, the growth with OVCAR-5 ovarian was 74.2%; in the test on OVCAR-4 ovarian, 34%; in the test with SK-OV-3 ovarian, 70.2%; in the test on IGROV1 ovarian, 57%; in the test on OVCAR-3 ovarian, 57.2%; with HS 578T breast, 57.7%. Moreover, the growth with NCI/ADR-RES ovarian was 35.7%.
`O=C(Nc1cccc(Cl)c1)c1cc(N=Nc2ccc([N+](=O)[O-])cc2Cl)ccc1O`: the growth in the test with SK-MEL-2 melanoma was -26.6% (active); with EKVX NSCLC it was 70.2%; in the test on SN12C renal, 82.1%; with UO-31 renal, 38.7%; with TK-10 renal, 136%; in the test with ACHN renal it was 82.4%. Besides, the growth in the test on CAKI-1 renal was 100%; in the test with A498 renal, 69.5%; in the test on CCRF-CEM leukemia, 21.3%; with SR leukemia it was 20.7%; with RPMI-8226 leukemia, 3.54% (active); in the test with OVCAR-8 ovarian it was 15.6%. For the same compound, the growth in the test on OVCAR-5 ovarian is 112%; with OVCAR-4 ovarian, 59.9%; in the test with SK-OV-3 ovarian, 93.1%; with IGROV1 ovarian, 22.9%; with OVCAR-3 ovarian, 85%; in the test with HS 578T breast, 54%. The growth in the test with NCI/ADR-RES ovarian was 67.6%.
For `Cc1nc2c(c(N3CCCc4ccccc43)n1)CCC2`, the growth in the test with SK-MEL-2 melanoma was 43.9%; with EKVX NSCLC, 86.4%; with SN12C renal, 31.5%; in the test on UO-31 renal it was 29.6%; in the test on TK-10 renal it was 57.8%; in the test on ACHN renal it was 18.8%. Also, the growth in the test on CAKI-1 renal was 20.7%; in the test with A498 renal, -1.39% (active); in the test with CCRF-CEM leukemia, 1.69% (active); in the test with SR leukemia it was 2.73% (active); with RPMI-8226 leukemia, 11.2%; in the test with OVCAR-8 ovarian it was 11%. The growth in the test with OVCAR-4 ovarian was 42.4%; with SK-OV-3 ovarian it was 5.28% (active); in the test with IGROV1 ovarian, 24.5%; in the test on OVCAR-3 ovarian it was -41.2% (active); with HS 578T breast, 23%; in the test on NCI/ADR-RES ovarian, 9.25% (active).
As for `COc1cccc(-c2nn(-c3ccccc3)cc2-c2ccnc(NCCCNC(=O)c3ccccc3)c2)c1`, the growth in the test on SK-MEL-2 melanoma was 63.6%; in the test with EKVX NSCLC, 55.8%; with SN12C renal, 67.2%; in the test with UO-31 renal, 39.3%; in the test with TK-10 renal, 60.7%; with ACHN renal, 69%. Moreover, the growth in the test on CAKI-1 renal is 67.3%; with A498 renal it was 59.4%; with CCRF-CEM leukemia, 27.7%; in the test with SR leukemia, -19.8% (active); in the test on RPMI-8226 leukemia, 27.9%; in the test on OVCAR-8 ovarian, 38%. Besides, the growth is 92.7% with OVCAR-5 ovarian; 43.1% in the test with OVCAR-4 ovarian; 41.7% in the test with SK-OV-3 ovarian; 67.1% in the test with IGROV1 ovarian; 51.2% with OVCAR-3 ovarian; 51.3% in the test on HS 578T breast. In the test on NCI/ADR-RES ovarian, the growth is 27.1%.
As to `Cc1cc(NCc2cc(Nc3ccnc4cc(Cl)ccc34)ccc2F)nc(N2CCSCC2)n1`, the growth was 47.6% in the test with SK-MEL-2 melanoma; 58.7% in the test with EKVX NSCLC; 34.9% in the test with SN12C renal; -10.2% (active) with UO-31 renal; -58.3% (active) in the test with TK-10 renal; -81.4% (active) in the test on ACHN renal. Moreover, the growth in the test on CAKI-1 renal was 60.9%; in the test with A498 renal it was 45%; with CCRF-CEM leukemia it was -10.4% (active); in the test with SR leukemia it was -11.7% (active); in the test on RPMI-8226 leukemia, -9.52% (active); in the test with OVCAR-8 ovarian, 19.2%. Also, the growth was 78.7% with OVCAR-5 ovarian; 10.3% in the test with SK-OV-3 ovarian; 40.6% with IGROV1 ovarian; -1.47% (active) in the test on HS 578T breast; 15.7% in the test with NCI/ADR-RES ovarian.
Regarding `N[C@@H](CCCCNCC(=O)O)C(=O)O`, the growth in the test with SK-MEL-2 melanoma is 115%; in the test with EKVX NSCLC it was 96.9%; in the test with SN12C renal, 101%; with UO-31 renal, 91%; with TK-10 renal it was 98.1%; in the test with ACHN renal, 96.8%. For the same compound, the growth with CAKI-1 renal is 96.9%; in the test on A498 renal, 85.4%; in the test with CCRF-CEM leukemia, 109%; with SR leukemia it was 99.3%; in the test with RPMI-8226 leukemia, 116%; in the test on OVCAR-8 ovarian, 105%. Also, the growth in the test on OVCAR-5 ovarian was 102%; in the test on OVCAR-4 ovarian it was 101%; in the test on SK-OV-3 ovarian it was 103%; in the test on IGROV1 ovarian, 108%; in the test on HS 578T breast it was 98.2%; in the test on NCI/ADR-RES ovarian it was 101%.

The record behind these values is PubChem BioAssay (NCI).
